Most compounds without a hit are left out; they make up all but 1.6% or so of the library.
KCNQ2 enhance: enhances the rat KCNQ2 potassium channel; AID 2239; 0.54% of 310,000 active; CHO-K1 KCNQ2, FluxOR thallium flux fluorescence; active compounds read high; O88943; B-score at 10 µM;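 active = fluorescence ratio B-score at least 3 SD of library B-scores, with initial fluorescence B-score within 3 of them, cut at about 5.3 in these data; same plate scores as AID 2156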;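 also: B-score of peak minus minimum over baseline fluorescence ratio after K+ and Tl+ stimulus; positive B-score means potentiation of KCNQ2 with more thallium influx and brighter signal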
Target sequence (O88943 whole entry, looked up): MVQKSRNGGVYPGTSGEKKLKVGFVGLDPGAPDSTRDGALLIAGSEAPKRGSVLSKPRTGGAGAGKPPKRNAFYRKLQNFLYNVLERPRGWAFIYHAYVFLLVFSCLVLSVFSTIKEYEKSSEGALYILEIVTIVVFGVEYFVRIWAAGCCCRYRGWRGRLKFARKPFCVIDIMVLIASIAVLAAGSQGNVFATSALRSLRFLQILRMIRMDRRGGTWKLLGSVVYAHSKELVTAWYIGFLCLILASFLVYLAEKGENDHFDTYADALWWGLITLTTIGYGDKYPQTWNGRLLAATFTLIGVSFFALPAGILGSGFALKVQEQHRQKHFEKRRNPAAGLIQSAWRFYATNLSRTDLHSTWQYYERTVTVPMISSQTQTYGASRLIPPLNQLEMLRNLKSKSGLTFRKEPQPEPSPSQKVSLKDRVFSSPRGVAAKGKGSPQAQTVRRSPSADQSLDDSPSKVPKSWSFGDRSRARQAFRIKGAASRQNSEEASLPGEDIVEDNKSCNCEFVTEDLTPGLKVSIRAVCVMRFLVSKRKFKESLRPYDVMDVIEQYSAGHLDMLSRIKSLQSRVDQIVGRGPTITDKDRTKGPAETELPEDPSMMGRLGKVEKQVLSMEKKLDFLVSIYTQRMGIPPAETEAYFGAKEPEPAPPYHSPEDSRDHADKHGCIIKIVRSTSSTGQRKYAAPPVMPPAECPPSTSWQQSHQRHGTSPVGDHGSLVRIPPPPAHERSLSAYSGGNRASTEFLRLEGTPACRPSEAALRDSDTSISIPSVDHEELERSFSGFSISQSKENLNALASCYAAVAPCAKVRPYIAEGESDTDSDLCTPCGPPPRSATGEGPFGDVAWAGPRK
KCNQ2 block: inhibitors of rat KCNQ2 potassium channel | O88943 | CHO-K1 KCNQ2, FluxOR thallium flux, 20 min; active compounds read low | B-score at 10 µM | 1.1% of 310,000 active | AID 2156;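 active = fluorescence ratio B-score at most minus 3 library SDs, with starting brightness B-score within 2 library SDs, cut at about -5.5 in these data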
* = called active by the depositor; i = inactive; nt = not tested or not shown.

SMILES | KCNQ2 enhance | KCNQ2 block
CC(C)CC(COCc1ccc(F)cc1)N1CCN(C(=O)c2cccc(C(F)(F)F)c2)CCC1=O (configuration not stated) | -6.06 | -6.06*
O=C(CN1CCOCC1)NCc1cc([N+](=O)[O-])ccc1O | 0.04 | i
CCc1cc(=O)oc2cc(OC(=O)c3ccco3)ccc12 | nt | i
COc1ccc(CN(C)CC(=O)Nc2cccc3ccccc23)cc1F | -5.83 | -5.83*
Cc1onc(-c2ccc3c(c2)OCO3)c1-c1ccc2[nH]ccc2c1 | -7.89 | -7.89*
C=CCNC(=S)Nc1nc2c(cc1C(=O)OCC)CCCC2 | 4.29 | i
CCOc1ccccc1NC(=O)c1cccc2ccccc12 | -5.55 | -5.55*
O=C(OCc1ccccc1)c1cccc(-c2nnc(-c3ccccc3)o2)c1 | -6.33 | -6.33*
Cc1ccc(C)c(NS(=O)(=O)c2cc(C(=O)NCCSC3CCCCC3)ccc2C)c1 | nt | i
O=C(CCC(=O)N(CC(=O)NC1CCCC1)c1ccccc1F)Nc1nccs1 | 0.14 | i
Cc1ccc(C)c(N2CCN(C(=O)CCCOc3cc(=O)n(C)c4ccccc34)CC2)c1 | -6.43 | -6.43*
O=C(COc1cc2oc(=O)cc(-c3ccccc3)c2cc1Cl)NC(Cc1c[nH]c2ccc(O)cc12)C(=O)O (configuration not stated) | 0.66 | i
CCCCN1C(=S)SC(C)(C)C1/[N+]([O-])=C/c1ccc(S(=O)(=O)NC)cc1 (configuration not stated) | 1.18 | i
Cc1ccc(OCCCCN2CCCCC2)c(C)c1 | 0.92 | i
O=C(c1ccc([N+](=O)[O-])cc1)N1CCN(c2ncccn2)CC1 | nt | i
CC[n+]1c(/C=C/c2ccc(OC)c(OC)c2)ccc2ccccc21 | nt | i
Cc1ccc(NC(=O)CN(c2ccc(Cl)cc2)S(=O)(=O)c2cc([N+](=O)[O-])ccc2Cl)c(C)c1 | -7.87 | -7.87*
C/C=C/c1ccc(OCCNCc2ccccc2)c(OC)c1 | nt | i
Nc1nonc1-n1nnc(C(=O)N/N=C/c2cc(Cl)ccc2O)c1CN1CCCCCC1 | nt | i
Cc1ccc(S(=O)(=O)N2CCN(C(=O)CNC(=O)c3sc4ccccc4c3Cl)CC2)cc1 | 0.52 | i
O=C(COc1ccccc1Cl)Nc1ccccc1C(=O)N1CCCCC1 | -5.99 | -5.99*
CC(OC(=O)CCc1ccccc1)C(=O)Nc1ncc(Cl)cc1Cl (configuration not stated) | 0.13 | i
CCC(=O)N1CCN(c2ccccc2NC(=O)c2cccc(C)c2)CC1 | nt | i
COc1ccccc1CNC(=O)CN(Cc1ccc(Cl)cc1)S(C)(=O)=O | -5.88 | -5.88*
Cc1ccnc(NC(=O)C2CC(=O)N(c3ccc4c(c3)OCCO4)C2)c1 (configuration not stated) | 0.68 | i
SMILES | KCNQ2 enhance | KCNQ2 block
COc1ccc(OCc2cc(C(=O)N3CCCC(O)C3)no2)c2ccccc12 (configuration not stated) | nt | i
Nc1ccc(C(=O)N2CCN(S(=O)(=O)c3ccc(Cl)s3)CC2)cc1[N+](=O)[O-] | 0.17 | i
COc1ccc(C(=O)Nc2ccccc2-c2ccccc2)cc1Cl | -6.17 | -6.17*
S=C(NCc1cccc(Cl)c1)NC1CCCCC1 | 8* | i
O=C(Nc1cccc(N=Cc2cc(Cl)cc(Br)c2O)c1)c1ccco1 | 10.1* | i
COc1ccc(C)cc1NC(=O)C(Sc1nnc2ccccn12)c1ccccc1 (configuration not stated) | nt | i
COc1ccccc1NS(=O)(=O)c1ccc(-c2cnc(C3CC3)o2)cc1 | nt | i
Cc1cccnc1NC(=O)c1ccc(Cl)c(S(=O)(=O)N2CCCCC2)c1 | 0.94 | i
Cc1ccc(NC(=O)Cn2ccnc2)cc1C | nt | i
CCOc1ccc(NC(=S)N2CCN(c3ccc(N4CCOCC4)nn3)CC2)cc1 | 0.09 | i
CC1CC(C)CN(C(=O)c2cc(-c3ccncc3)nc3ccccc23)C1 (configuration not stated) | nt | i
Cc1nc2c(C(=O)NCc3ccccc3Cl)c[nH]n2c(=O)c1Cl | nt | i
N#Cc1c(C(F)(F)F)cc(-c2ccc(F)cc2)[nH]c1=O | 1.53 | i
CS(=O)(=O)N(CC(=O)Nc1ccc(F)cc1F)C1CCCCC1 | 0.06 | i
COc1ccc(Cc2nnc(NC(=O)c3cccc(F)c3)s2)cc1OC | 1.45 | i
Cn1cc(CC(=O)NC2CCCCC2)c2ccccc21 | 5.38* | i
N#Cc1ccc(-c2nc3ccccc3c(=O)n2O)cc1 | 0.63 | i
CCOC(=O)c1cc2c(ccn2-c2ccc(F)cc2)n1CC(=O)NC(C)(C)C | -6.65 | -6.65*
COc1cccc(/C(C)=N/NS(=O)(=O)c2ccc(Cl)cc2)c1 | 1.03 | i
Cc1ccc(C)c2[nH]c(=O)c(C(c3nnnn3CCc3ccccc3)N3CCOCC3)cc12 (configuration not stated) | -5.98 | -5.98*
Cn1c(CNc2ccc(Cl)cc2)nnc1SCc1ccccc1 | nt | i

Screening results deposited in PubChem by Johns Hopkins Ion Channel Center.
